Test results: PubChem BioAssay (Tox21)
Results filed as inconclusive are left out. A call without a number means that no potency is given here. Active and inactive are the calls of the source. Calls follow the shape of the full dose curve.
Potency is read from the fitted curve at half-maximal effect.

These compounds were tested against Muscarinic acetylcholine receptor M1 (Homo sapiens) (UniProt P11229) (assay: Cholinergic receptor muscarinic 1 (CHRM1) small molecule antagonists, cell-based qHTS assay (AID 1963588; also: nearly all actives have a fitted effect of over 40% in size)). Details: CHRM1-CHO antagonist mode, calcium flux fluorescence; series mostly up to 61.5 µM.
Muscarinic acetylcholine receptor M1 (Homo sapiens), sequence (P11229 whole entry, looked up): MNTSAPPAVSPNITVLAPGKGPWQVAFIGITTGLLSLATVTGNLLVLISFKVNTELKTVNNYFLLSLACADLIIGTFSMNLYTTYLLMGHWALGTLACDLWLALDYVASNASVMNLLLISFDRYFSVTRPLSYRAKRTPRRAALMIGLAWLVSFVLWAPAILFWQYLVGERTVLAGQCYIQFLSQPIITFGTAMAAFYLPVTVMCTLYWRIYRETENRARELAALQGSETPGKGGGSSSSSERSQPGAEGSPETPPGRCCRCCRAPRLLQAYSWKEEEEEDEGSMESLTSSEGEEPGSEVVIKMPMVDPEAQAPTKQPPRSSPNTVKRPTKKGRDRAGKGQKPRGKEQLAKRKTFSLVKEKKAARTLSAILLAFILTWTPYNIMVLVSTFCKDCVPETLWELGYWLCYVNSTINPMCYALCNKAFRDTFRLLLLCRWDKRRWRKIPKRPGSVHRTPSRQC
Method in brief: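 CHRM1-CHO calcium-flux assay, antagonist mode. Cells were seeded 18 h, dye-loaded 1 h at 37 C and given compound for 5 min at RT, then acetylcholine was added at 50nM. FDSS fluorescence was read 3 min; 15 concentrations, three runs.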
In the case of `CC(C)(C)c1cc(/C=C2\SC(=N)NC2=O)cc(C(C)(C)C)c1O`, the Potency is reported as “inactive”. With `O=S(=O)(Oc1ccc(Cl)cc1)c1ccccc1` the Potency was 11.9 µM (active). In the case of `CCc1ncc(C)[nH]1`, the Potency is reported as “inactive”. With `O=C1CCCc2c1cc1ccc3cccc4ccc2c1c34` the Potency was “inactive”. `CC(C)(C)CC(C)(C)c1ccccc1O` was tested, and the Potency was “inactive”. `CCCCC/C=C\C/C=C\CCCCCCCC(=O)NC(C)c1ccccc1` (centres undefined) was tested, and the Potency was “inactive”. With `Oc1ccc2c(c1)-c1ccccc1C2` the Potency was “inactive”. In the case of `CSC(=O)c1cccc2nnsc12`, the Potency is reported as “inactive”. With `CCN(Cc1cccnc1)C(=O)c1cccc(Cl)c1[C@]1(C)C(=O)N(Cc2ccc(OC)cc2OC)c2ccc(Cl)cc21` the Potency was “inactive”. `COc1cc(-c2ccc(=O)[nH]n2)ccc1OC(F)F` was tested, and the Potency was “inactive”. With `COc1ccc(S(=O)(=O)Nc2nnc(CC(C)C)s2)cc1` the Potency was “inactive”. In the case of `O=C(O)c1c2ccccc2cc2ccccc12`, the Potency is reported as “inactive”. With `Cc1cc(NC(=O)C(=O)O)cc(C)c1Oc1ccc(O)c2c1CCC2` the Potency was “inactive”. For `Cc1oc(-c2ccccc2)nc1CCOc1cccc2c1ccn2CCC(=O)O`, the Potency was “inactive”. In the case of `COc1ccc(/C=C/c2cc(OC)cc(=O)o2)cc1`, the Potency is reported as “inactive”. For `CCCNC(C)C(=O)Nc1c(C)csc1C(=O)OC` (centres undefined), the Potency was “inactive”. For `OCCCS`, the Potency was “inactive”. `OCCCCCO` was tested, and the Potency was “inactive”. For `CC(=O)OCC(=O)[C@@]1(O)[C@H](OC(C)=O)C[C@H]2[C@@H]3CCC4=CC(=O)C=C[C@]4(C)[C@@]3(F)[C@@H](O)C[C@@]21C`, the Potency was “inactive”. `NS(=O)(=O)c1ccc(C(=O)O)cc1` was tested, and the Potency was “inactive”. For `O=C(O)C1(C(=O)Nc2ccc(Cl)cc2Cl)CC1`, the Potency was “inactive”. `CC1=CC(C)C(C=O)C(C)C1` (centres undefined) was tested, and the Potency was “inactive”. For `ClCCOCCOCCCl`, the Potency was “inactive”. With `CC(COc1ccccc1)NN` (centres undefined) the Potency was “inactive”. `CCCCNC(=O)NCCCC` was tested, and the Potency was “inactive”. For `CCOc1ccccc1OCC1CNCCO1` (centres undefined), the Potency was “inactive”.

These compounds were tested against Muscarinic acetylcholine receptor M1 (Homo sapiens) (UniProt P11229) (assay: Cholinergic receptor muscarinic 1 (CHRM1) small molecule agonists, cell-based qHTS assay (AID 1963589; also: nearly all actives have a fitted effect of over 35% in size)). Details: CHRM1-CHO cells, agonist mode, calcium flux fluorescence; series mostly up to 76.8 µM.
Method in brief: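 Measures agonist-induced intracellular calcium rise. Stable human CHRM1 CHO line, 1 h dye load at 37 C, compounds from DMSO, kinetic fluorescence read.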
In the case of `CNCc1cc(F)ccc1Oc1ccc(Cl)c(Cl)c1`, the Potency is reported as “inactive”. `CC(C)(C)c1cc(/C=C2\SC(=N)NC2=O)cc(C(C)(C)C)c1O` was tested, and the Potency was “inactive”. For `CN(C)CCN(Cc1ccccc1)c1ccccn1`, the Potency was “inactive”. `O=S(=O)(Oc1ccc(Cl)cc1)c1ccccc1` was tested, and the Potency was “inactive”. For `CCc1ncc(C)[nH]1`, the Potency was “inactive”. For `O=C1CCCc2c1cc1ccc3cccc4ccc2c1c34`, the Potency was “inactive”. `CCCCC/C=C\C/C=C\CCCCCCCC(=O)NC(C)c1ccccc1` (centres undefined) was tested, and the Potency was “inactive”. With `Oc1ccc2c(c1)-c1ccccc1C2` the Potency was “inactive”. `CCCCCCCCCCCCCCCCCCNC(=O)OC1CCN(C(=O)OC[C@H](COC(=O)N(Cc2cccc[n+]2CC)C(=O)c2ccccc2OC)OC)CC1` was tested, and the Potency was “inactive”. In the case of `CC(=O)/C=C/C=C1/C2CCC(C2)C1(C)C` (centres undefined), the Potency is reported as “inactive”. `CCN(Cc1cccnc1)C(=O)c1cccc(Cl)c1[C@]1(C)C(=O)N(Cc2ccc(OC)cc2OC)c2ccc(Cl)cc21` was tested, and the Potency was “inactive”. For `COc1cc(-c2ccc(=O)[nH]n2)ccc1OC(F)F`, the Potency was 0.0038 µM (active). `CCCCCCCCCCCCN1CCCCCC1=O` was tested, and the Potency was “inactive”. `COc1ccc(S(=O)(=O)Nc2nnc(CC(C)C)s2)cc1` was tested, and the Potency was “inactive”. `NC(=O)N1C(=O)C(C(=O)c2cc(Cl)cs2)c2cc(F)c(Cl)cc21` (centres undefined) was tested, and the Potency was “inactive”. `O=C(O)c1c2ccccc2cc2ccccc12` was tested, and the Potency was “inactive”. With `Cc1cc(NC(=O)C(=O)O)cc(C)c1Oc1ccc(O)c2c1CCC2` the Potency was “inactive”. `Cc1oc(-c2ccccc2)nc1CCOc1cccc2c1ccn2CCC(=O)O` was tested, and the Potency was “inactive”. `O=C(CCCN1CCN(c2ccc(F)cc2)CC1)NC1c2ccccc2CSc2ccccc21` (centres undefined) was tested, and the Potency was “inactive”. In the case of `COc1ccc(/C=C/c2cc(OC)cc(=O)o2)cc1`, the Potency is reported as “inactive”. `CCCNC(C)C(=O)Nc1c(C)csc1C(=O)OC` (centres undefined) was tested, and the Potency was “inactive”. With `OCCCS` the Potency was “inactive”. `O=C(O)COc1ccc2ccccc2c1` was tested, and the Potency was “inactive”. In the case of `OCCCCCO`, the Potency is reported as “inactive”. With `CC(=O)OCC(=O)[C@@]1(O)[C@H](OC(C)=O)C[C@H]2[C@@H]3CCC4=CC(=O)C=C[C@]4(C)[C@@]3(F)[C@@H](O)C[C@@]21C` the Potency was “inactive”. `NS(=O)(=O)c1ccc(C(=O)O)cc1` was tested, and the Potency was “inactive”. In the case of `O=C(O)C1(C(=O)Nc2ccc(Cl)cc2Cl)CC1`, the Potency is reported as “inactive”. In the case of `CC1=CC(C)C(C=O)C(C)C1` (centres undefined), the Potency is reported as “inactive”. With `ClCCOCCOCCCl` the Potency was “inactive”. In the case of `CC(COc1ccccc1)NN` (centres undefined), the Potency is reported as “inactive”. With `CCCCNC(=O)NCCCC` the Potency was “inactive”. In the case of `CCOc1ccccc1OCC1CNCCO1` (centres undefined), the Potency is reported as “inactive”. For `Cc1coc2ccccc2c1=O`, the Potency was “inactive”.
